Data as given in PubChem BioAssay (NCATS).
Values joined by “and” are separate entries in the source; they are usually repeats but may differ in a detail not shown here. Equal entries are not always repeated. Results filed as inconclusive are left out. Active and inactive are the calls of the source. The call rests on the fitted dose curve; in most records, active means well fitted inhibition curve with a large enough effect; inconclusive means small, poorly fitted or top-dose-only effect; inactive means flat fitted curve, though single readings scatter. Starred links: 1 amine or outer side, 2 acyl side, 3 side chain; linkers in the order of their positions; H or OH if unused. Positions of bridges follow the written chain, without caps; N, C: chain ends. Non-standard residues stand in square brackets, D forms with d. Residues, ends and D or L forms follow the SMILES beside them. Chains are numbered I, II in the order given. Actinocin(9to1) = Cc1c2oc3c(C)ccc(C(=O)[*:1])c3nc-2c(C(=O)[*:2])c(N)c1=O; NMeV = CN[CH](C(=O)O)C(C)C; Sar = CNCC(=O)O

Tests used:
Assay in all cases: Cytotoxic Profiling of Annotated Libraries Using Quantitative High-Throughput Screening (AID 1296008); further: nearly all actives have a fitted effect of over 60% in size
Settings in all cases: Five cell lines viability, CellTiter-Glo ATP luminescence, 48-72 h; max response: hits give low values
CRL-7250 = normal cell line; test system: CRL-7250
Outline: (§1)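 Compounds were pin-transferred onto cells and incubated 48 or 72 hr at 37 degree Celsius, 95% humidity. CellTiter-Glo was added, plates sat 10 min at room temperature, then ATP-coupled luminescence was imaged as the viability read-out.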

HEK293 = test system: HEK293
Outline: as §1

HaCat = test system: HaCat
Outline: as §1

KB-3-1 = test system: KB-3-1
Outline: as §1

NIH3T3 = test system: NIH3T3
Outline: as §1
On the % scale 0 is the no-effect control and ±100 the full control effect; potency means the concentration at half of the fitted maximal effect.

CN1C(C(=O)Nc2ccccn2)=C(O)c2sc(Cl)cc2S1(=O)=O
inactive: outcome (CRL-7250) | outcome (HEK293) | outcome (HaCat) | max response (KB-3-1) 3.99% | max response (NIH3T3) -1.3%

c1cc(CN2CCCNCCNCCCNCC2)ccc1CN1CCCNCCNCCCNCC1
inactive: max response (CRL-7250) -0.856% | outcome (HEK293) | max response (HaCat) -12.9% | max response (KB-3-1) -8.95% | max response (NIH3T3) -1.27%

COc1ccc(Nc2nccc(NCCO)n2)cc1
inactive: max response (CRL-7250) 1.05% | max response (HEK293) -0.619% | max response (HaCat) 0.234% | max response (KB-3-1) -27.2% | max response (NIH3T3) 1.01%

C[C@@H]1[C@H](C)CC[C@]2(C(=O)O)CC[C@]3(C)C(=CC[C@@H]4[C@@]5(C)C[C@@H](O)[C@H](O)[C@@](C)(CO)[C@H]5CC[C@]43C)[C@@H]12
inactive: max response (CRL-7250) -10.9% | max response (HEK293) -10.4% | max response (HaCat) 2.03% | outcome (KB-3-1) | outcome (NIH3T3)

c1cncc(CN2CCC(n3ncc4c(N5CCOCC5)nc(-c5ccc6[nH]ccc6c5)nc43)CC2)c1
active: Potency (CRL-7250) 4.18 µM and 7.31 µM | Potency (HEK293) 5800 nM | Potency (HaCat) 14.8 µM and 18.4 µM | Potency (KB-3-1) 10.3 µM | Potency (NIH3T3) 9.35 µM and 5.17 µM

CC(C)(C)[N+]([O-])=Cc1ccc(S(=O)(=O)O)cc1S(=O)(=O)O
inactive: max response (CRL-7250) 1.88% | max response (HEK293) -0.289% | max response (HaCat) -17.9% | max response (KB-3-1) 9.38% | max response (NIH3T3) 0.254%

Cc1cc(-c2nnc3n2CCCCC3)c(C)n1-c1ccccc1
inactive: max response (CRL-7250) -6.3% | max response (HEK293) -6.24% | outcome (HaCat) | max response (KB-3-1) -0.0627% | max response (NIH3T3) 1.52%

COc1cc(CCc2cc(NC(=O)c3ccc(N4C[C@@H](C)N[C@@H](C)C4)cc3)n[nH]2)cc(OC)c1
inactive: outcome (HaCat)
active: Potency (CRL-7250) 4.69 µM and 8.2 µM | Potency (HEK293) 2960 nM | Potency (KB-3-1) 9.35 µM | Potency (NIH3T3) 10.5 µM

Cc1cnc(NC(=O)Nc2cc(Br)c(C)cc2OC[C@@H]2CNCCO2)cn1
active: Potency (HEK293) 1320 nM | Potency (NIH3T3) 4.18 µM
inactive: max response (CRL-7250) -18.7% | max response (HaCat) 1.25% | max response (KB-3-1) -6.69%

Nc1nc(=O)n([C@H]2C[C@H](O)[C@@H](CO)O2)cc1F
active: Potency (HEK293) 74.3 nM | Potency (HaCat) 0.0118 µM | Potency (KB-3-1) 11.8 µM | Potency (NIH3T3) 0.0083 µM
inactive: outcome (CRL-7250)

O=c1[nH]c(=O)n([C@H]2C[C@@H](O)[C@@H](CO)O2)cc1C=CBr
inactive: max response (CRL-7250) -10.9% | max response (HEK293) -1.26% | max response (HaCat) -10.4% | outcome (KB-3-1) | outcome (NIH3T3)

O=C(C[C@@H]1CC=CCCC(=O)O[C@H](c2ccccc2)CNC1=O)NCc1ccc(Cl)cc1
inactive: outcome (CRL-7250) | max response (HEK293) -3.28% | outcome (HaCat) | outcome (KB-3-1) | max response (NIH3T3) -2.63%

FC(F)c1nc2ccccc2n1-c1nc(N2CCOCC2)nc(N2CCOCC2)n1
active: Potency (CRL-7250) 590 nM and 1.16 µM | Potency (HEK293) 1460 nM | Potency (HaCat) 3.26 µM | Potency (KB-3-1) 2.59 µM | Potency (NIH3T3) 662 nM and 1.64 µM

C#C[C@]1(O)CC[C@@H]2[C@@H]3CCC4=CC(=O)CC[C@@H]4[C@H]3CC[C@@]21CC
inactive: max response (CRL-7250) -6.84% | max response (HEK293) -8.15% | max response (HaCat) -5.66% | max response (KB-3-1) -5.98% | max response (NIH3T3) -8.04%

COc1cc([C@@H]2c3cc4c(cc3[C@@H](O[C@@H]3O[C@@H]5CO[C@@H](c6cccs6)O[C@@H]5[C@H](O)[C@@H]3O)[C@H]3COC(=O)[C@H]23)OCO4)cc(OC)c1O
active: Potency (CRL-7250) 16.6 µM | Potency (HEK293) 148 nM | Potency (HaCat) 0.59 µM | Potency (KB-3-1) 0.743 µM | Potency (NIH3T3) 0.132 µM

CN(C)CC[C@H](c1ccc(Cl)cc1)c1ccccn1
inactive: outcome (CRL-7250) | max response (HEK293) -15.3% | max response (HaCat) -31.9% | max response (KB-3-1) -7.57% | max response (NIH3T3) -0.393%

N#CC(=C(O)c1ccc(Cl)cc1Cl)c1nc2cc(Cl)ccc2c(=O)[nH]1
inactive: max response (CRL-7250) -6.32% | max response (HEK293) 1.08% | max response (HaCat) 4.62% | max response (KB-3-1) 3.32% | max response (NIH3T3) 1.52%

COc1ccc(C[C@@H](C)[C@@H](C)Cc2ccc(OC)c(OC)c2)cc1OC
active: Potency (CRL-7250) 3.32 µM | Potency (HEK293) 2640 nM | Potency (KB-3-1) 2.96 µM | Potency (NIH3T3) 2.35 µM
inactive: max response (HaCat) 3.58%

O=C1NC(O)CCN1[C@@H]1O[C@H](CO)[C@H](O)[C@H]1O (stereo not given in full)
inactive: max response (CRL-7250) -71.1% | max response (HEK293) -3.17% | outcome (HaCat) | max response (KB-3-1) -2.55% | max response (NIH3T3) 1.52%

CC(C)(O)Cn1c(NC(=O)c2ccc(-c3cn[nH]c3)s2)nc2cc(CN3CCOCC3)ccc21
active: Potency (CRL-7250) 1.66 µM | Potency (HEK293) 526 nM | Potency (HaCat) 1.32 µM | Potency (KB-3-1) 1.05 µM | Potency (NIH3T3) 2.35 µM

C=C1CCC2[C@](C)(CO)C(O)CC[C@]2(C)C1CC=C1C(=O)OCC1O (stereo not given in full)
inactive: max response (CRL-7250) -1.23% | max response (HEK293) -3.28% | max response (HaCat) -3.92% | max response (KB-3-1) 8.99% | max response (NIH3T3) 3.77%

CN(N=O)C(=O)N[C@H]1C(O)OC(CO)[C@@H](O)[C@H]1O (stereo not given in full)
inactive: max response (CRL-7250) -3.47% | max response (HEK293) -7.38% | outcome (HaCat) | max response (KB-3-1) 2.81% | max response (NIH3T3) -17.4%

CN[C@@H]1C[C@H]2O[C@@](C)([C@H]1OC)n1c3ccccc3c3c4c(c5c6ccccc6n2c5c31)C(=O)N[C@H]4O
active: Potency (CRL-7250) 0.264 µM | Potency (HEK293) 469 nM | Potency (HaCat) 1.48 µM | Potency (KB-3-1) 2.64 µM | Potency (NIH3T3) 0.166 µM

c1coc(CNc2ncnc3nc[nH]c23)c1
inactive: outcome (CRL-7250) | outcome (HEK293) | outcome (HaCat) | max response (KB-3-1) -3.01% | max response (NIH3T3) 0.142%

CC(C=CC=C(C)C=CC1=C(C)CCCC1(C)C)=CC=CC=C(C)C=CC=C(C)C=CC1=C(C)CCCC1(C)C
inactive: max response (CRL-7250) -6.98% | max response (HEK293) -0.757% | outcome (HaCat) | max response (KB-3-1) 8.98% | max response (NIH3T3) -4.98%

Cc1cc(O)c2c(c1)C(=O)c1cccc(O)c1C2=O
inactive: outcome (CRL-7250) | outcome (HEK293) | max response (HaCat) -2.05% | max response (KB-3-1) 4.24% | max response (NIH3T3) 4.67%

Nc1ccn(C[C@@H](CO)OCP(=O)(O)O)c(=O)n1
inactive: max response (CRL-7250) 3.98% | max response (HEK293) -0.164% | outcome (HaCat) | outcome (KB-3-1) | max response (NIH3T3) 0.667%

Cc1onc(-c2ccccc2)c1C(=O)N[C@@H]1C(=O)N2[C@@H](C(=O)O)C(C)(C)S[C@@H]12
inactive: max response (CRL-7250) -3.26% | max response (HEK293) -0.866% | max response (HaCat) -5.57% | max response (KB-3-1) 3.95% | max response (NIH3T3) -2.28%

COc1cc(OC)c(NC(=O)Nc2cc(C)on2)cc1Cl
inactive: max response (CRL-7250) -0.274% | max response (HEK293) -18.7% | outcome (HaCat) | max response (KB-3-1) 3.5% | max response (NIH3T3) 2.83%

COC(=O)[C@H](CCCN=C(N)N)NS(=O)(=O)c1ccc(C)cc1
inactive: outcome (CRL-7250) | outcome (HEK293) | max response (HaCat) 0.0008% | max response (KB-3-1) -0.67% | max response (NIH3T3) 2.63%

N#Cc1cc(NC(=O)Nc2nnc(-c3ccncc3)s2)ccc1-c1cn[nH]c1
inactive: max response (CRL-7250) -3.75% | outcome (HEK293) | outcome (HaCat) | max response (KB-3-1) 0.642% | max response (NIH3T3) -2.38%

Cc1c2oc3c(C)ccc(C(=O)NC4C(=O)NC(C(C)C)C(=O)N5CCCC5C(=O)N(C)CC(=O)N(C)C(C(C)C)C(=O)OC4C)c3nc-2c(C(=O)NC2C(=O)NC(C(C)C)C(=O)N3CCCC3C(=O)N(C)CC(=O)N(C)C(C(C)C)C(=O)OC2C)c(N)c1=O (stereo not given) (I: TVP[Sar][NMeV] / II: TVP[Sar][NMeV]; ester I:1-I:C, II:1-II:C; linker I:N-II:N via Actinocin(9to1); configuration not given here)
active: Potency (KB-3-1) 6.62e-05 µM
inactive: max response (CRL-7250) -99.9% | max response (HEK293) -93.3% | max response (HaCat) -104% | max response (NIH3T3) -100%

COc1cccc2c1C(=O)c1c(O)c3c(c(O)c1C2=O)C[C@@](O)(C(=O)CO)C[C@@H]3O[C@H]1C[C@H](N)[C@@H](O)[C@H](C)O1
active: Potency (CRL-7250) 1.18 µM | Potency (HEK293) 132 nM | Potency (HaCat) 0.372 µM | Potency (KB-3-1) 0.743 µM | Potency (NIH3T3) 0.235 µM

C=CC1=C(C(=O)O)N2C(=O)[C@@H](NC(=O)C(=NO)c3csc(N)n3)[C@H]2SC1
inactive: outcome (CRL-7250) | max response (HEK293) 0.682% | max response (HaCat) 4.35% | max response (KB-3-1) 4.36% | outcome (NIH3T3)

Cc1ncc(-c2ccnc(Nc3ccc(S(C)(=O)=O)cc3)n2)n1C(C)C
active: Potency (CRL-7250) 3.72 µM | Potency (HEK293) 4610 nM | Potency (HaCat) 8.33 µM and 5.8 µM | Potency (KB-3-1) 5.26 µM and 5.17 µM | Potency (NIH3T3) 13.2 µM

COC1=C(OC)C(=O)C(CC=C(C)CCC=C(C)CCC=C(C)CCC=C(C)CCC=C(C)CCC=C(C)CCC=C(C)CCC=C(C)CCC=C(C)CCC=C(C)C)=C(C)C1=O
inactive: outcome (CRL-7250) | max response (HEK293) -5.18% | max response (HaCat) -8.05% | max response (KB-3-1) -1.17% | max response (NIH3T3) 4.96%

O=C(O)CCCCC(CCSCc1ccccc1)SCc1ccccc1 (stereo not given)
inactive: max response (CRL-7250) 0.756% | max response (HEK293) -0.529% | outcome (HaCat) | outcome (KB-3-1) | max response (NIH3T3) 2.24%

C[C@@]12C(=O)OC(=O)[C@@]1(C)C1CCC2O1
active: Potency (CRL-7250) 5.26 µM | Potency (HEK293) 8330 nM | Potency (HaCat) 26.4 µM | Potency (KB-3-1) 7.43 µM | Potency (NIH3T3) 13.2 µM

COc1cc([C@@H]2c3cc4c(cc3[C@H](O)[C@H]3COC(=O)[C@@H]23)OCO4)cc(OC)c1OC
active: Potency (CRL-7250) 0.296 µM | Potency (HEK293) 132 nM | Potency (KB-3-1) 0.235 µM | Potency (NIH3T3) 0.187 µM
inactive: max response (HaCat) 4.88%
